# Bioassay records (PubChem)
# The sample as a whole holds a higher share of hits than the screen did.
# JMJD2E inh = qHTS Assay for Inhibitors of Human Jumonji Domain Containing 2E (JMJD2E); Potency, µM (top dose mostly 57.1 µM), inactives show at the highest dose activity change, negative = inhibition, most hits filed as inhibitors; AID 2147, 2009; JMJD2E catalytic domain, FDH-coupled NADH fluorescence (FDH is formaldehyde dehydrogenase); 1.6% of 230,000 active; active = well fitted inhibition curve with a large enough effect, not every such curve was filed as active; inconclusive = small, poorly fitted or top-dose-only effect, or another doubt; inactive = no such curve, though single readings can be large or run the other way;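 note: 0% = wells with enzyme and -100% = buffer wells without enzyme; nearly all actives have a fitted effect of over 50% in size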
# Target sequence (B2RXH2 1-337 limits assumed): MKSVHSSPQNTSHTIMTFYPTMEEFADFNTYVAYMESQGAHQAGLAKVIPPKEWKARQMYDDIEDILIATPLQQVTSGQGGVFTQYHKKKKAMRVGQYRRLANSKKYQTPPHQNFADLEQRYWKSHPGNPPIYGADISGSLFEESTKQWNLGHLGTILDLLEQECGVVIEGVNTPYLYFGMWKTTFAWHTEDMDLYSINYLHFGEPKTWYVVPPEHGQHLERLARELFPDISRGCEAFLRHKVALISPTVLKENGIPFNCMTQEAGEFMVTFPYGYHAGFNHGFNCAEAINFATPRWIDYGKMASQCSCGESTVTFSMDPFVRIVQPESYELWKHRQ
# APEX1 inh = qHTS Assay for Inhibitors of the Human Apurinic/apyrimidinic Endonuclease 1 (APE1). DNA repair nuclease/redox regulator APEX1 (Homo sapiens), P27695. recombinant APE1, TAMRA/BHQ-2 abasic DNA cleavage fluorescence. Potency, µM (top dose mostly 65.8 µM), for the others: at the top dose activity change, negative = inhibition, usual class: inhibitors. 0.35% of 350,000 active. AID 2517, 2012;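 note: plate controls were vehicle for no effect and reference inhibitor for full effect; nearly all actives have a fitted effect of over 55% in size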
# Target sequence (P27695 whole entry, looked up): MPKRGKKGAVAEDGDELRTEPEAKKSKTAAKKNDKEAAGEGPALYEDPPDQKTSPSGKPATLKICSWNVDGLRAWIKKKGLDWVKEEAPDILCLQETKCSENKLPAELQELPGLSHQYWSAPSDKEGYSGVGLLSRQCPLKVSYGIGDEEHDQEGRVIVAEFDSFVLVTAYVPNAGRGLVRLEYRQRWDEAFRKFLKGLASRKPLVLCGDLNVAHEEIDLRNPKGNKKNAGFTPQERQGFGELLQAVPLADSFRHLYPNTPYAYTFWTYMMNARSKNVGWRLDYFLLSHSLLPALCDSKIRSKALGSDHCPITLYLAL
#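 Kinetic fluorescence read (525 ex/598 em nm, three reads 60 s apart) of AP-site incision; signal = third minus first read. Enzyme 0.75 nM, dual-labelled THF duplex 50 nM, compound preincubation 15 min RT.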
# BLM helicase inh = qHTS Assay for Inhibitors of Bloom's syndrome helicase (BLM); Potency, µM (highest dose often 56.1 µM), for the others: at the top dose activity change, negative = inhibition, hits mostly inhibitors; RecQ-like DNA helicase BLM (Homo sapiens), P54132; 0.2% of 350,000 active; AID 2528, 2010; recombinant BLM DNA unwinding, fluorescence dequenching;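 note: plate controls were vehicle for no effect and no enzyme for full effect; nearly all actives have a fitted effect of over 35% in size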
# PKM2 activator = qHTS Assay for Activators of Human Muscle isoform 2 Pyruvate Kinase | AID 1631, 2009 | Potency, µM (top dose mostly 57.5 µM), without a hit: top-dose activation, actives largely listed as activators | Pyruvate kinase PKM (Homo sapiens), P14618 | 0.34% of 260,000 active | purified PKM2, Kinase-Glo ATP luminescence, activation; response scale: 0% is enzyme alone, no compound; note: nearly all actives have a fitted effect of over 55% in size
#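 Purified hPK-M2 (>95%) run at intermediate activity with 0.1 mM ADP and 0.5 mM PEP in 50 mM imidazole pH 7.2, KCl, MgCl2; 1 h room temperature. ATP formed read by Kinase-Glo luminescence; normalized to uninhibited and no-enzyme controls.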
# RECQ1 helicase = qHTS Assay for Inhibitors of RecQ-Like Dna Helicase 1 (RECQ1) | ATP-dependent DNA helicase Q1 (Homo sapiens), P46063 | RECQ1 DNA unwinding, red fluorescence kinetic read | Potency, µM (highest dose often 57.3 µM), without a hit: at the top dose activity, negative = inhibition, actives largely listed as inhibitors | 0.54% of 240,000 active;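 note: plate controls were vehicle for no effect and no enzyme for full effect; nearly all actives have a fitted effect of over 30% in size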
#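 RECQ1T1 50 nM; forked duplex (20 bp + 30-nt ss tails) 200 nM, ATP 2 mM final; pH 8.0, 2 mM MgCl2, 2.5 ug/ml poly(dI-dC); 15 min compound preincubation; discontinuous kinetic read over 2 h at RT.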
# Numbers without * were called inactive; i = inactive; ? = inconclusive; . = no result given; [ ] = another dose, or the depositor's remark. Unless noted, calls come from the whole dose curve; as a rule, active = well fitted curve in the direction sought with a large enough effect; inconclusive = small, poorly fitted or top-dose-only effect, or another doubt; inactive = no such curve, though single readings can be large; an effect the other way counts as inactive or inconclusive. Unless noted, % is set by controls: 0 for no effect and ±100 for the full control effect; potency is the fitted concentration of half-maximal effect.
SMILES,JMJD2E inh,APEX1 inh,BLM helicase inh,PKM2 activator,RECQ1 helicase
CCOC(=O)C1=C(C)N=c2s/c(=C\c3ccc(OCC(=O)O)cc3)c(=O)n2C1c1ccc(Cl)cc1 (stereo not drawn),.,10.6µM*,?,22.5%,.
COc1cccc(/C=N/Nc2nc3ccccc3[nH]2)c1O,4.47µM*,-1.7%,-11.0%,-9.2%,-14.1%
C=C1CCC[C@]2(C)C[C@H]3OC(=O)[C@H](CNCCc4ccccc4OC)C3CC12 (stereo partly drawn),-5.6%,10.2%,0.6%,.,-10.0%
O=c1c(-c2cccs2)nc2cnc(N3CCNCC3)nc2n1CCc1ccccc1,.,-6.4%,-1.0%,.,-3.4%
Cc1ccc(CNC(=O)CCS(=O)(=O)c2cc(Br)cc3c2N(C(=O)C2CC2)CC3)o1,-0.5%,-1.4%,-1.8%,7.94µM*,-4.9%
Cc1ccc(S(=O)(=O)Nc2ccc(C(=O)Nc3ccncc3)cc2)cc1,2.8%,-7.3%,-11.5%,1.9%,-2.8%
CCn1cc([N+](=O)[O-])c(C(=O)N2N=C(c3ccc(O)c(OC)c3)CC2c2ccccc2O)n1 (stereo not drawn),-7.8%,1.6%,-10.0%,17.8µM*,-7.9%
COc1cc2cc3c(N)c(C(=O)Nc4sc(C)c(C)c4C#N)sc3nc2cc1OC,?,12.6µM*,31.6µM*,29.5%,10µM*
COc1cc(/C=C2\SC(=O)N(CC(=O)Nc3ccc(C)cc3)C2=O)cc(Cl)c1OCC(=O)O,.,5.32µM*,10µM*,19.2%,.
Cc1c(N)nc([C@H](CC(N)=O)NC[C@H](N)C(N)=O)nc1C(=O)N[C@H](C(=O)N[C@H](C)[C@@H](O)[C@H](C)C(=O)N[C@H](C(=O)NCCc1nc(-c2nc(C(=O)NCCCCN=C(N)N)cs2)cs1)[C@@H](C)O)[C@@H](O[C@@H]1O[C@@H](CO)[C@@H](O)[C@H](O)[C@@H]1O[C@H]1O[C@H](CO)[C@@H](O)[C@H](OC(N)=O)[C@@H]1O)c1cnc[nH]1,.,-1.9%,.,.,.
CO[C@@H]1/C=C\CC(=O)N[C@@H](C)C(=O)OC[C@@H](OC)[C@H](C)CCCC(=O)OC[C@H]1C,.,?,-3.0%[12.4 µM],.,-11.6%[11.5 µM]
CCOC(=O)c1c(/C=N/Nc2ccccc2)c2sc(C)cc2n1C,.,-8.8%,.,.,.
COc1cccc(/C=N/Nc2ncnc3scc(-c4ccccc4)c23)c1O,14.1µM*,5.8%,-4.8%,-3.2%,-28.5%
C[C@H](N)C(=O)N[C@@H](Cc1ccc(F)cc1)C(=O)N[C@@H](CCCN=C(N)N)C(=O)N[C@@H](CC1CCCCC1)C(=O)N[C@@H](CCCCN=C(N)N)C(=O)N[C@@H](Cc1ccc(O)cc1)C(N)=O,.,-0.1%,28.2%,.,-2.4%
COc1cc([N+](=O)[O-])cc(/C=N/NC(=O)Cn2cncn2)c1O,14.1µM*,0.1%,-9.2%,?,-7.2%
Cc1cc(C)n2cc(CSc3nnnn3-c3ccccc3C)nc2n1,?,-0.6%,-1.0%,14.1µM*,-5.1%
C/C=C1\[C@H]2C=C(C)C[C@]1(N)c1ccc(=O)[nH]c1C2,.,1.7%,.,.,.
Cc1ccc(-c2c(C3C4C=CCC(C)C4C(=O)N3Cc3ccccc3)ccc3ccccc23)cc1 (stereo not drawn),.,-0.2%,-9.2%,.,-6.3%
C=CCN1C(=O)/C(=C/C=C2/N(CC)c3ccc(S(=O)(=O)N(C)C)cc3N2CC)SC1=S,2.8%,?,10µM*,-12.5%,3.98µM*
CC(C)CO/N=C1/C[C@@H](O)[C@@H](O)[C@@H]2[C@@H]3C(=O)N(c4cccc(Oc5ccccc5)c4)C(=O)[C@H]3CC[C@H]12,.,?,-2.3%[12.4 µM],.,13.1%[11.5 µM]
Cc1cc(C2(c3cc(C)c(O)cc3C)OS(=O)(=O)c3ccccc32)c(C)cc1O,.,-2.6%,.,.,-26.6%
CCCc1cc(=O)[nH]c(SCC(=O)N2N=C(c3ccc(Cl)cc3)CC2c2ccco2)n1 (stereo not drawn),0.5%,7.9%,-5.0%,-2.0%,7.2%
Cc1ccc(NC2=C/C(=N/S(=O)(=O)c3cccs3)c3ccccc3C2=O)cc1C,8.0%,-3.1%,-4.5%,-11.0%,0.2%
CC(=O)OCOC(c1ccc2ccccc2c1)P(=O)(OCOC(C)=O)OCOC(C)=O (stereo not drawn),.,6.5%,.,.,i
O=C(NCC1CCCO1)C(=O)N/N=C/c1ccc(O)c(Cl)c1 (stereo not drawn),5.4%,2.4%,-1.1%,-2.4%,-5.9%
SMILES,JMJD2E inh,APEX1 inh,BLM helicase inh,PKM2 activator,RECQ1 helicase
COc1cccc(NC(=O)CN(C)CC(=O)Nc2ccc(Cl)cc2[N+](=O)[O-])c1,1.3%,-7.2%,-11.2%,3.16µM*,-2.8%
COc1cc(/C=N/n2c(-c3ccccc3)n[nH]c2=S)ccc1O,25.1µM*,21.6%,3.8%,-2.3%,-0.4%
O=C(N/N=C/c1cc2ccccc2nc1Cl)/C(=C/c1cccs1)NC(=O)c1ccccc1,?,-7.6%,?,1.8%,25.1µM*
CN1CCN(c2ncc3c(n2)CCN(Cc2ccccc2Cl)C3)CC1,.,.,-1.5%,.,.
CC(=O)c1cc(O)c2ccccc2c1O,14.1µM*,-7.8%,-13.6%,2.9%,-5.6%
CC(C)CC1NC(=O)C(CCCN)NC(=O)C(C(C)C)NC(=O)C2CCCN2C(=O)C(Cc2ccccc2)NC(=O)C(CC(C)C)NC(=O)C(CCCN)NC(=O)C(C(C)C)NC(=O)C2CCCN2C(=O)C(Cc2ccccc2)NC1=O (stereo not drawn),25.1µM*,.,-6.1%,.,i
COc1ccc(N2CCN(CC(=O)Nc3cc(C)on3)CC2)cc1,25.1µM*,25.1%,-4.1%,-5.5%,-3.2%
CCCCC(=O)OCC(=O)[C@]1(O)Cc2c(O)c3c(c(O)c2[C@H](OC2CC(NC(=O)C(F)(F)F)C(O)C(C)O2)C1)C(=O)c1c(OC)cccc1C3=O (stereo partly drawn),.,.,-17.5%,.,.
CCOC(=O)C1=C(C)N=c2s/c(=C/c3ccc(OCC(=O)O)cc3)c(=O)n2C1c1ccc(SC)cc1 (stereo not drawn),.,7.52µM*,?,0.5%,.
C#CCn1c(=O)c2c(nc(/C=C/c3cccc(OC)c3)n2C)n(CCCOP(=O)(O)O)c1=O,.,-3.2%,-1.2%,.,-1.6%
Cn1ncc(Cl)c1C(=O)N1CCC(Cc2ccccc2)CC1,.,17.5%,-1.9%,22.4µM*,.
C=CCOc1c(CNc2ccc3[nH]c(=O)[nH]c3c2)cccc1OC,20µM*,4.1%,1.2%,-9.7%,i
O=C(CC1Sc2ncnn2C1=O)Nc1ccc(Cl)cc1 (stereo not drawn),1.58µM*,-6.7%,0.7%,21.5%,i
COc1ccc(/C=C/C(=O)NCc2ccccn2)cc1,-0.2%,-0.2%,1.4%,2.0%,-42.0%
COc1ccc(C(=O)c2cn(Cc3ccccc3F)c3cc4c(cc3c2=O)OCCO4)cc1OC,.,.,-7.2%,.,.
